Inconclusive results are not listed. Active and inactive are the calls of the source. The call rests on the fitted dose curve; in most records, active means well fitted cell-killing curve with a large enough effect; inconclusive means small, poorly fitted or top-dose-only effect, or effect the other way; inactive means no such curve, though single readings can be large or run the other way.
Experiments:
[1] = Quantitative High-Throughput drug screen in 47 multiple myeloma cell lines against the NCATS MIPE library collection: OCIMY1_PLB cell viability assay (AID 1918979); further: nearly all actives have a fitted effect of over 35% in size
Method in brief: (§1)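 Cells were exposed to library compounds for 48 hours, after which ATP was measured by CellTiter-Glo. Signal was taken as median relative luminescence units.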

[2] = Quantitative High-Throughput drug screen in 47 multiple myeloma cell lines against the NCATS MIPE library collection: KMS28PE_JCRB cell viability assay (AID 1918983); further: nearly all actives have a fitted effect of over 35% in size; further: potency means the concentration at half of the fitted maximal effect
Method in brief: as §1

[3] = Quantitative High-Throughput drug screen in 47 multiple myeloma cell lines against the NCATS MIPE library collection: KMS34_JCRB cell viability assay (AID 1918985); further: nearly all actives have a fitted effect of over 40% in size; further: potency means the concentration at half of the fitted maximal effect
Method in brief: as §1

[4] = Quantitative High-Throughput drug screen in 47 multiple myeloma cell lines against the NCATS MIPE library collection: OCIMY5_PLB cell viability assay (AID 1918988); further: nearly all actives have a fitted effect of over 65% in size; further: potency means the concentration at half of the fitted maximal effect
Method in brief: as §1

[5] = Quantitative High-Throughput drug screen in 47 multiple myeloma cell lines against the NCATS MIPE library collection: XG6_PLB cell viability assay (AID 1919865); further: nearly all actives have a fitted effect of over 40% in size; further: potency means the concentration at half of the fitted maximal effect
Method in brief: as §1

[6] = Quantitative High-Throughput drug screen in 47 multiple myeloma cell lines against the NCATS MIPE library collection: XG1_PLB cell viability assay (AID 1919866); further: nearly all actives have a fitted effect of over 35% in size; further: potency means the concentration at half of the fitted maximal effect
Method in brief: as §1

[7] = Quantitative High-Throughput drug screen in 47 multiple myeloma cell lines against the NCATS MIPE library collection: VP6_DJ cell viability assay (AID 1919867); further: nearly all actives have a fitted effect of over 40% in size; further: potency means the concentration at half of the fitted maximal effect
Method in brief: as §1

[8] = Quantitative High-Throughput drug screen in 47 multiple myeloma cell lines against the NCATS MIPE library collection: PE2_PLB cell viability assay (AID 1919869); further: nearly all actives have a fitted effect of over 35% in size; further: potency means the concentration at half of the fitted maximal effect
Method in brief: as §1

[9] = Quantitative High-Throughput drug screen in 47 multiple myeloma cell lines against the NCATS MIPE library collection: PCM6_Riken cell viability assay (AID 1919870); further: nearly all actives have a fitted effect of over 30% in size; further: potency means the concentration at half of the fitted maximal effect
Method in brief: as §1

[10] = Quantitative High-Throughput drug screen in 47 multiple myeloma cell lines against the NCATS MIPE library collection: MM1S_ATCC cell viability assay (AID 1918980); further: nearly all actives have a fitted effect of over 45% in size; further: potency means the concentration at half of the fitted maximal effect
Method in brief: as §1

[11] = Quantitative High-Throughput drug screen in 47 multiple myeloma cell lines against the NCATS MIPE library collection: MM1R_ATCC cell viability assay (AID 1918981); further: nearly all actives have a fitted effect of over 35% in size; further: potency means the concentration at half of the fitted maximal effect
Method in brief: as §1

[12] = Quantitative High-Throughput drug screen in 47 multiple myeloma cell lines against the NCATS MIPE library collection: LP1_DSMZ cell viability assay (AID 1918982); further: nearly all actives have a fitted effect of over 35% in size; further: potency means the concentration at half of the fitted maximal effect
Method in brief: as §1

[13] = Quantitative High-Throughput drug screen in 47 multiple myeloma cell lines against the NCATS MIPE library collection: L363_DSMZ cell viability assay (AID 1918984); further: nearly all actives have a fitted effect of over 40% in size; further: potency means the concentration at half of the fitted maximal effect
Method in brief: as §1

[14] = Quantitative High-Throughput drug screen in 47 multiple myeloma cell lines against the NCATS MIPE library collection: OCIMY7_PLB cell viability assay (AID 1918987); conditions: OCI-MY7 myeloma viability, CellTiter-Glo ATP, 48 h; viability (% of DMSO): at 45.8 µM (top of the series); further: nearly all actives have a fitted effect of over 65% in size; further: potency means the concentration at half of the fitted maximal effect
Method in brief: as §1

[15] = Quantitative High-Throughput drug screen in 47 multiple myeloma cell lines against the NCATS MIPE library collection: OPM1_PLB cell viability assay (AID 1918989); further: nearly all actives have a fitted effect of over 40% in size; further: potency means the concentration at half of the fitted maximal effect
Method in brief: as §1

[16] = Quantitative High-Throughput drug screen in 47 multiple myeloma cell lines against the NCATS MIPE library collection: U266_ATCC cell viability assay (AID 1919864); further: nearly all actives have a fitted effect of over 35% in size; further: potency means the concentration at half of the fitted maximal effect
Method in brief: as §1

[17] = Quantitative High-Throughput drug screen in 47 multiple myeloma cell lines against the NCATS MIPE library collection: UTMC2_PLB cell viability assay (AID 1919868); conditions: CellTiter-Glo ATP luminescence, 48 h; viability (% of DMSO control): at 45.8 µM (top of the series); further: nearly all actives have a fitted effect of over 55% in size; further: potency means the concentration at half of the fitted maximal effect
Method in brief: as §1

[18] = Quantitative High-Throughput drug screen in 47 multiple myeloma cell lines against the NCATS MIPE library collection: RPMI8226_ATCC cell viability assay (AID 1919871); further: nearly all actives have a fitted effect of over 30% in size; further: potency means the concentration at half of the fitted maximal effect
Method in brief: as §1

[19] = Quantitative High-Throughput drug screen in 47 multiple myeloma cell lines against the NCATS MIPE library collection: OPM2_DSMZ cell viability assay (AID 1919872); further: nearly all actives have a fitted effect of over 30% in size; further: potency means the concentration at half of the fitted maximal effect
Method in brief: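 CellTiter-Glo luminescence (ATP) after 48 h compound exposure, 37C/5% CO2; 500 cells/well; MIPE 4.0 approved/investigational drugs pinned in; DMSO = 100%, media only = 0% viability.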

[20] = Quantitative High-Throughput drug screen in 47 multiple myeloma cell lines against the NCATS MIPE library collection: SKMM1_PLB cell viability assay (AID 1919863); conditions: SKMM1 myeloma viability, CellTiter-Glo ATP, 48 h; viability: stronger effect = lower value; further: nearly all actives have a fitted effect of over 35% in size; further: potency means the concentration at half of the fitted maximal effect
Method in brief: as §1

CC1(C)[C@H](O[C@H]2O[C@H](C(=O)O)[C@@H](O)[C@H](O)[C@H]2O[C@@H]2O[C@H](C(=O)O)[C@@H](O)[C@H](O)[C@H]2O)CC[C@@]2(C)[C@H]1CC[C@]1(C)[C@H]2C(=O)C=C2[C@H]3C[C@@](C)(C(=O)O)CC[C@]3(C)CC[C@]21C
inactive: Potency [1] | Potency [2] | Potency [3] | Potency [4] | Potency [5] | Potency [6] | Potency [7] | Potency [8] | Potency [9]

N#CC(=C(O)c1ccc(Cl)cc1Cl)c1nc2cc(Cl)ccc2c(=O)[nH]1
inactive: Potency [10] | Potency [11] | Potency [12] | Potency [2] | Potency [13] | Potency [14] | Potency [15] | Potency [16] | Potency [6] | Potency [17] | Potency [18] | Potency [19]

CC(C)(O)CC[C@@H](O)[C@](C)(O)[C@H]1CC[C@@]2(O)C3=CC(=O)[C@@H]4C[C@@H](O)[C@@H](O)C[C@]4(C)[C@@H]3CC[C@]12C
inactive: Potency [1] | Potency [12] | Potency [3] | Potency [14] | Potency [4] | Potency [15] | Potency [6] | Potency [9] | Potency [18]

CC[C@H](CC[C@@H](C)[C@H]1CC[C@H]2[C@@H]3CC=C4C[C@@H](O)CC[C@]4(C)[C@@H]3CC[C@]12C)C(C)C
inactive: Potency [1] | Potency [12] | Potency [2] | Potency [3] | Potency [4] | viability [20] 106% | Potency [16] | Potency [5] | Potency [6] | Potency [8] | Potency [9] | Potency [18] | Potency [19]

CCN(C(=O)c1c(O)c2c(Cl)cccc2n(C)c1=O)c1ccccc1
inactive: Potency [1] | Potency [12] | Potency [13] | Potency [14] | Potency [4] | Potency [15] | Potency [16] | Potency [5] | Potency [6] | Potency [8] | Potency [9] | Potency [18]

C=CCNc1c(O)cc2c(O)c1C[C@@H](C)C[C@H](OC)[C@@H](O)[C@@H](C)C=C(C)[C@H](OC(N)=O)[C@@H](OC)C=CC=C(C)C(=O)N2
active: Potency [10] 1180 nM | Potency [11] 526 nM | Potency [12] 1870 nM | Potency [2] 418 nM | Potency [13] 33.2 nM | Potency [3] 296 nM | Potency [14] 209 nM | Potency [4] 235 nM | Potency [15] 526 nM | Potency [20] 264 nM | Potency [16] 418 nM | Potency [5] 1050 nM | Potency [6] 418 nM | Potency [7] 118 nM | Potency [17] 418 nM | Potency [8] 1480 nM | Potency [9] 833 nM | Potency [18] 418 nM | Potency [19] 1660 nM

CCCCCCCCCCCC(CC1OC(=O)C1CCCCCC)OC(=O)C(CC(C)C)NC=O (stereo unspecified)
inactive: Potency [1] | Potency [13] | Potency [3] | Potency [6] | Potency [8]
active: Potency [2] 26400 nM | Potency [4] 18700 nM | Potency [20] 16600 nM | Potency [7] 7430 nM | Potency [9] 4690 nM | Potency [18] 18700 nM

O=C(C=CC=Cc1ccc2c(c1)OCO2)N1CCCCC1
active: Potency [7] 2640 nM | Potency [18] 3720 nM
inactive: Potency [1] | Potency [12] | Potency [2] | Potency [3] | Potency [14] | Potency [15] | Potency [17] | Potency [8] | Potency [9]

COc1cc(OC)c(NC(=O)Nc2cc(C)on2)cc1Cl
inactive: Potency [1] | Potency [12] | Potency [13] | Potency [3] | viability [20] 145% | Potency [5] | Potency [6] | Potency [8] | Potency [9]

COc1cc2c(Nc3ccc(Cl)c(Cl)c3F)ncnc2cc1OCC1C[C@@H]2CN(C)C[C@H]2C1
active: Potency [10] 16600 nM | Potency [11] 16600 nM | Potency [12] 18700 nM | Potency [2] 16600 nM | Potency [13] 1660 nM | Potency [14] 209 nM | Potency [4] 1870 nM | Potency [15] 3320 nM | Potency [20] 5900 nM | Potency [16] 23500 nM | Potency [5] 1050 nM | Potency [6] 2350 nM | Potency [17] 2350 nM | Potency [9] 1320 nM

CN(C)c1ccc2cc(C(=O)N[C@@H](CCCN=C(N)CCl)C(=O)NCc3ccccc3)ccc2c1
active: Potency [10] 1180 nM | Potency [11] 4690 nM | Potency [12] 14800 nM | Potency [2] 11800 nM | Potency [13] 6620 nM | Potency [3] 8330 nM | Potency [14] 13200 nM | Potency [4] 4180 nM | Potency [20] 18700 nM | Potency [16] 2960 nM | Potency [5] 935 nM | Potency [6] 1180 nM | Potency [7] 4690 nM | Potency [9] 4180 nM | Potency [18] 18700 nM

CCOC(=O)N1CCN([N+]([O-])=NOc2ccc([N+](=O)[O-])cc2C#N)CC1
active: Potency [10] 1320 nM | Potency [11] 1320 nM | Potency [12] 2640 nM | Potency [2] 1180 nM | Potency [13] 590 nM | Potency [3] 526 nM | Potency [14] 590 nM | Potency [4] 833 nM | Potency [15] 418 nM | Potency [16] 833 nM | Potency [6] 372 nM | Potency [7] 743 nM | Potency [17] 526 nM | Potency [8] 743 nM | Potency [9] 469 nM | Potency [18] 1050 nM | Potency [19] 935 nM

Reference: PubChem BioAssay (NCATS)
